# An excerpt weighted towards active compounds, which were near 13% of everything screened.
# USP28 inh – inhibitors of human USP28 deubiquitinase; Q96RU2; purified USP28, Ub-rhodamine cleavage fluorescence, 30 min; inhibition, % at 25 µM; hit rate 3% among 47,000; AID 1645857
# OTUD3 inh – inhibitors of human OTUD3 deubiquitinase; inhibition, % at 25 µM; purified OTUD3, Ub-rhodamine fluorescence, 2 h; AID 1645858; Q5T2D3; hit rate 0.7% among 47,000
# USP17 inh – inhibitors of human USP17 deubiquitinase. A8MUK1. purified USP17, Ub-rhodamine cleavage fluorescence, 3 h. inhibition, % at 50 µM. hit rate 6.5% among 47,000. AID 1645855
# USP8 block – blocks human USP8 ubiquitin-rhodamine cleavage; P40818; inhibition, % at 20 µM; hit rate 4.2% among 47,000; purified USP8, Ub-rhodamine cleavage fluorescence, 30 min; AID 1645853
# USP30 inh – human USP30 deubiquitinase inhibition | Q70CQ3 | purified USP30, Ub-rhodamine cleavage fluorescence | inhibition, % at 25 µM | hit rate 5.3% among 47,000 | AID 1645860
# Starred values were filed as active, the others as inactive; · = not tested or not shown. Rule as the data show it: active = inhibition above about 30%; inactive = the rest.
SMILES,USP28 inh,OTUD3 inh,USP17 inh,USP8 block,USP30 inh
COc1ccc(-c2cc(C(C)=O)c(C)n2CCC(=O)NCCc2ccc(Cl)cc2)cc1,6,6,3,5,6
O=C(c1ccc2nc(C(F)(F)F)[nH]c2c1)N1CCN(c2ccccn2)CC1,1,-1,2,1,13
N#CC1(NC(=O)CN2CCCCC2Cn2cncn2)CCCCC1 (configuration not stated),-106,-85,-113,-65,-362
Cc1nn(-c2ccc(Cl)cc2)c2[nH]c(=O)c(CNc3ccccc3)cc12,5,12,40*,80*,-14
O=C(Nc1ccccc1)c1c(O)c2cnn(Cc3ccccc3)c2[nH]c1=O,-4,-3,2,57*,-4
Cc1ccccc1-c1noc(Cn2c(=O)[nH]c3cc4c(cc3c2=O)OCO4)n1,-21,-21,-9,-8,-51
Fc1cccc(CNc2cc(-n3ccnc3)ncn2)c1,32*,5,4,16,15
CCOc1cc2[nH]c(=O)n(CCCC(=O)NCc3ccco3)c(=O)c2cc1OCC,-3,5,33*,8,-82
CC1CCN(S(=O)(=O)c2ccc(C(=O)Nc3ccc(S(N)(=O)=O)cc3)cc2)CC1,21,0,10,13,68*
COc1ccc(S(=O)(=O)N2CCOCC2)cc1NC(=O)C1Cc2ccccc2CN1C(=O)c1ccco1 (configuration not stated),-12,-16,-1,49*,-180
Cc1ccccc1NC(=O)c1cc(S(=O)(=O)N2CCCCCC2)ccc1Cl,24,27,·,27,63*
CCc1cc(C2CCCN2S(=O)(=O)c2ccc3c(c2)OCCN3C(C)=O)on1 (configuration not stated),39*,8,8,6,-45
Cc1cc(Cl)ccc1OCC(=O)Nc1ncccc1C,-4,-12,-3,-5,-3
O=C1CN(C(=O)CC2CCCCC2)C(c2ccccc2)c2cc(Br)ccc2N1 (configuration not stated),25,13,12,21,41*
Fc1ccccc1N1CCN(Cc2cccc(Oc3ccccc3)c2)CC1,-6,0,-5,-14,-18
Cc1cc(C)n(-c2cccc(C(=O)Nc3ccc4c(c3)CCN4S(C)(=O)=O)c2)n1,80*,0,8,8,-10
O=C(CC1CCN(C(=O)Nc2ccc(F)cc2F)CC1)N1CCCC1,5,1,9,9,4
Cc1ccc(C)c(NC(=O)CSc2nnc(Cc3cccc4ccccc34)n2C)c1,45*,2,-13,-18,0
COc1cc(O)c2c(c1O)C(=O)c1cc(C)ncc1C2=O,2,-17,43*,-8,-35
N#Cc1ccc(-c2ccc(OCC(=O)Nc3ccc4c(c3)CCC4)cc2)cc1,41*,42*,24,36*,44*
O=S1(=O)c2ccccc2C(O)(Cc2ccccc2)CN1CCO (configuration not stated),-2,4,4,11,2
Cc1ccccc1-c1nc(SCC(=O)N2CCCC2)c2c(=O)n(C)c(=O)n(C)c2n1,0,6,9,9,43*
Cn1c(CCN2CCCC2)nc2cc(NC(=O)c3ccccc3)ccc21,3,-6,59*,1,-23
Cc1cc2nc(Oc3ccc(Br)cc3F)c3ccccc3n2n1,10,14,12,0,11
Cc1cc(C(=O)N[C@H]2[C@H](O)[C@H](O)C[C@@H]2c2ccccc2C)no1,-10,-4,2,-24,-1
SMILES,USP28 inh,OTUD3 inh,USP17 inh,USP8 block,USP30 inh
Nc1c(C(=O)NCc2ccc3c(c2)OCO3)nnn1Cc1ccc(Br)cc1F,40*,22,·,83*,75*
O=C(COC(=O)C(Cc1c[nH]c2ccccc12)NC(=O)c1ccccc1Cl)Nc1ccc([N+](=O)[O-])cc1C(F)(F)F (configuration not stated),-3,-1,-1,57*,-2
Cc1ccc(-n2nc(C)c3nc(CCC(=O)NC4CC4)c(=O)n(C)c32)cc1,9,10,0,-1,11
Cc1c(Cl)cccc1NC(=O)C1CCCN(c2nnc(-n3cccc3)s2)C1 (configuration not stated),-13,-13,30,60*,-45
CCc1ccc(C(=O)N2CCc3c(c(-c4nc(C5CC5)no4)nn3C)C2)cc1,-18,-22,-14,-10,-22
Clc1ccc(Cn2c(NCc3ccccc3Cl)nc3ccccc32)cc1,15,9,6,-2,34*
CC1NC(=O)C(CC(N)=O)NC(=O)C(C(C)O)NC(=O)C(Cc2ccc(O)cc2)NC(=O)C(C(C)C)NC(=O)C(NC(=O)CC(O)CCCCCCCCCCCCN=C(N)N)C(C)OC1=O (configuration not stated),87*,73*,34*,-20,86*
Cc1ccc(NC(=O)c2ccn(COc3ccc(Cl)c(C)c3)n2)nc1,-6,-1,34*,19,22
CCOC(=O)c1cc2c(ccn2C)n1Cc1ccc(C#N)cc1,-35,-29,20,71*,-135
COc1cccc(NC(=O)CCc2c(C)nc3c(c2C)c(=O)n(C)c(=O)n3C)c1,37*,5,14,18,35*
Cc1ccc(-n2c(=O)[nH]c3c(C(N)=O)nc(-c4cccnc4)nc32)cc1,19,31*,34*,7,34*
CCC(=O)Nc1ccc2c(c1)nc(CCN1CCCCC1)n2C,-2,-8,-83,0,-17
O=C(CCc1c[nH]c2ccccc12)N1C[C@@H](O)[C@H](N2CCCC2)C1,-12,-2,-5,5,-4
COc1ccc(-c2cc3c(=O)n(CC(=O)Nc4ccccc4C)ccn3n2)cc1,6,10,36*,31*,31*
c1ccc(CCNc2nc(-c3ccccc3)c(-c3ccccc3)s2)cc1,0,0,3,12,12
O=C(Cn1c(=O)[nH]c2ccccc2c1=O)NC1CCCC1,8,14,27,0,26
CC(=O)c1ccc(NC(=O)C(C)OC(=O)Cn2c(C)nc3ccccc32)cc1 (configuration not stated),-8,-2,-9,-8,-16
COc1ccc(Nc2cc(C(=O)NCCCN3CCCC3=O)c3ccccc3n2)c(OC)c1,-12,-8,-3,13,-1
Cc1ccccc1NC(=O)C1CCCN(c2nnc3ccccn23)C1 (configuration not stated),-1,5,-2,-5,10
CCOC(=O)c1ccc(S(=O)(=O)N2CCC(C(=O)OC(C)C(=O)Nc3cccc([N+](=O)[O-])c3)CC2)cc1 (configuration not stated),42*,15,8,-59,83*
Cn1cccc1C(=O)NC1CC(=O)N(c2ccc3c(c2)OCO3)C1 (configuration not stated),3,-4,-4,-12,-2
Cc1ccc(NC(=O)c2cccc(-n3cnnc3)n2)cc1,·,3,4,0,·
COc1ccccc1C1CCN(Cc2c[nH]c3ccccc23)CC1,0,0,-8,-10,0
